Each structure is given as a SMILES string. The source made the active and inactive calls. The calls were made as follows: active = hit-call score of the fitted dose curve at least 0.9, where 1 is the maximum; inactive = score below 0.9.

A word on the AC50: it is the midpoint of the concentration-response curve, whichever way the signal moves.

Read-out in the first assay: not listed separately
Description: CEETOX_H295R_PROG: CeeTox H295R High-throughput Steroidogenesis Assay for Progesterone (PROG) (AID 2283442).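 Also: human H295R adrenal cells primed with 10 µM forskolin before dosing.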 The conditions noted are these: actives raise or lower the signal. An outline of the steps: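 Progesterone secreted by human H295R cells was measured by LC-MS/MS following 48 h chemical exposure at 0.1% DMSO, preceded by 48 h forskolin (10 uM) stimulation. Same-well MTT viability; cytotoxic concentrations diluted 10- or 100-fold and retested.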
For the compound `N#CC(Br)(Br)C(N)=O`, the AC50 was 50 µM (active). Same read-out and setting: the value for `c1ccc2c(c1)-c1cccc3cccc-2c13` was 4.8 µM (active); that for `C[C@]12C=CC3=C4CCC(=O)C=C4CC[C@H]3[C@@H]1CC[C@@H]2O` was 0.0975 µM (active).

Read-out in another assay: Tumor necrosis factor receptor superfamily member 6 (Homo sapiens) (UniProt P25445)
Put plainly: LTEA_HepaRG_FAS: Life Technologies and Expression Analysis (LTEA) Assay for Fas cell surface death receptor (FAS) using HepaRG (AID 2283447). The conditions noted are these: mRNA level, 48 h; actives raise or lower the signal. An outline of the steps: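 Differentiated human HepaRG cells, pre-cultured 48 h, were exposed in duplicate for 48 h to 8-point half-log concentrations (top 100 uM, 0.5% DMSO) in serum-free induction medium; FAS mRNA measured by qRT-PCR, normalized to ACTB/GAPDH/POLR2A, bidirectional fit versus DMSO.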
For `CCCCCCCCn1sccc1=O`, the result was inactive. Same read-out and setting: the value for `Clc1ccccc1Cl` was “inactive”; that for `Cc1ccc([N+](=O)[O-])cc1` was “inactive”; that for `Oc1ccccc1Cl` was “inactive”. On the same count and under the same terms, then `O=C(O)C1C2CCC(O2)C1C(=O)O` (configuration not stated), with “inactive”; and `N#CC(Br)(Br)C(N)=O`, with “inactive”.

For the compound `O=[N+]([O-])C(Br)(CO)CO`, the call was inactive.

Take `Clc1ccc(C(c2ccc(Cl)cc2)C(Cl)Cl)cc1`: the compound was called inactive. Still for that read-out and setting: then `CCCCCCCCOC(=O)c1ccc(C(=O)OCCCCCCCC)c(C(=O)OCCCCCCCC)c1`, with “inactive”; and `OCCOCCO`, with “inactive”. Same read-out and setting: the value for `CC(C)(C)OOC(C)(C)CCC(C)(C)OOC(C)(C)C` was “inactive”; that for `C[C@]12C=CC3=C4CCC(=O)C=C4CC[C@H]3[C@@H]1CC[C@@H]2O` was “inactive”.

Take `OCCCBr`: the compound was classed as inactive.

Regarding `Nc1cc(Cl)cc(C(=O)O)c1Cl`, the call was inactive. The same measure, in the same setting: then `[Cl-].[Cl-].[Hg+2]`, with “inactive”; and `CN(C)c1ccc(C(=O)c2ccc(N(C)C)cc2)cc1`, with “inactive”. Take `COC(=O)c1ccccc1N`: the compound was classed as inactive. On the same count and under the same terms, then `ClC1=C(Cl)[C@]2(Cl)[C@H]3[C@H]([C@@H]4C=C[C@H]3C4)[C@@]1(Cl)C2(Cl)Cl`, with “inactive”. The same measure, in the same setting: the value for `CCCSC(=O)N(CCC)CCC` was “inactive”; that for `ClC1=C(Cl)C2(Cl)C3C(Cl)C=CC3C1(Cl)C2(Cl)Cl` (configuration not stated) was “inactive”. On the same count and under the same terms, then `OCCCl`, with “inactive”; and `Cc1ccc(N)cc1`, with “inactive”. Regarding `C1=Cc2cccc3cccc1c23`, the compound was called inactive.

In the case of `O=C1CCCO1`, the AC50 is 50 µM (active).

The values are drawn from PubChem BioAssay (EPA / NIEHS).
